Experiment [1] is described as follows: qHTS assay to identify small molecule antagonists of the estrogen related receptor (ERR) signaling pathway from Tox21 library - cell viability counter screen (AID 1224834). Further: nearly all actives have a fitted effect of over 30% in size. Further: potency means the concentration at half of the fitted maximal effect. The method in brief: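 CellTiter-Fluor fluorescence, read after 30 min at 37 C, measures viability of ERR cells. Cells plated at 2,000/well and incubated 6 h before pin-tool compound addition, then exposed 17.5 hours at 37 C.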
(Quantitative high-throughput screening tests each substance at several concentrations.)

Experiment [2] deals with Luciferin 4-monooxygenase (Photinus pyralis) (UniProt P08659). Briefly: qHTS assay to identify small molecule inhibitors of firefly luciferase (AID 1224835). Further: nearly all actives have a fitted effect of over 25% in size. Further: potency means the concentration at half of the fitted maximal effect. On activity change, negative = inhibition: series mostly up to about 120 µM. The essentials:
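Quantitative HTS format; KM concentrations of both substrates. Purified P. pyralis FLuc activity quantified from luminescence images.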

Experiment [3] is described as follows: qHTS assay to identify small molecule agonists of the constitutive androstane receptor (CAR) signaling pathway - cell viability counter screen (AID 1224836). Further: nearly all actives have a fitted effect of over 45% in size. Further: potency means the concentration at half of the fitted maximal effect. On viability change, negative = cytotoxic: series mostly up to about 92 µM. The method in brief:
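HepG2-CYP2B6-hCAR, 2500 cells/well, 4 h pre-incubation; cpd 15 conc + PK11195 0.75 uM final; 23 h, 37 C/5% CO2; CellTiter-Fluor, fluorescence.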

The nature of experiment [4]: qHTS assay to identify small molecule antagonists of the constitutive androstane receptor (CAR) signaling pathway - cell viability counter screen (AID 1224837). Further: nearly all actives have a fitted effect of over 45% in size. Further: potency means the concentration at half of the fitted maximal effect. On activity change, negative = cytotoxicity: series mostly up to about 92 µM. The method in brief: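 Cytotoxicity counter-screen: CellTiter-Fluor fluorescence after 23 h compound exposure (15-point qHTS) in double-stable HepG2-CYP2B6-hCAR cells, with 50 nM CITCO added.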
The target of experiment [5] is Nuclear receptor subfamily 1 group I member 3 (Homo sapiens) (UniProt Q14994). Kind of experiment: qHTS assay to identify small molecule antagonists of the constitutive androstane receptor (CAR) signaling pathway (AID 1224838).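 Further: HepG2 cells stably expressing hCAR with CYP2B6 luciferase reporter stimulated by CITCO; nearly all actives have a fitted effect of over 40% in size.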 The essentials: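 Antagonism measured as luciferase signal (ONE-Glo, 30 min, room temperature) in CAR-stimulated cells: HepG2-CYP2B6-hCAR double-stable line exposed 24 hr at 37 C to compound in a 15-point series plus 50 nM CITCO.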

The target is the same in experiment [6]. Kind of experiment: qHTS assay to identify small molecule agonists of the constitutive androstane receptor (CAR) signaling pathway (AID 1224839).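 Further: HepG2 cells stably carrying human CAR and a CYP2B6 luciferase reporter; series mostly up to about 92 µM; nearly all actives have a fitted effect of over 15% in size.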 The method in brief:
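HepG2-CYP2B6-hCAR cells, 2500/well, 4 h pre-incubation; compounds 15 conc.; PK11195 0.75 uM final; 24 h, 37 C/5% CO2; ONE-Glo luciferase read.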

Experiment [7] can be described thus: qHTS assay to identify small molecule antagonists of the estrogen related receptor signaling pathway with the pleiotropic PPARgamma coactivator (PGC) from Tox21 10K library - cell viability counter screen (AID 1224840; active means well fitted cell-killing curve with a large enough effect in the repeat runs, not every such curve was filed as active; further: nearly all actives have a fitted effect of over 40% in size). The method in brief:
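Counter-screen for cytotoxicity: after 17.5 h compound exposure at 37 C, CellTiter-Fluor reagent added to PGC/ERR cells for 30 min and fluorescence read. Cells were seeded at 2,000 per well 6 h before dosing.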

A short description of experiment [8]: qHTS assay to identify small molecule agonists of the estrogen related receptor signaling pathway with the pleiotropic PPARgamma coactivator (PGC) (AID 1224823). The essentials: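 Compounds dissolved in DMSO are added by pin tool to PGC/ERR cells that have settled for 6 h, and incubation continues 18 h at 37 C. Reporter output is measured as One-Glo luminescence.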

The nature of experiment [9]: qHTS assay to identify small molecule antagonists of the estrogen related receptor signaling pathway with the pleiotropic PPARgamma coactivator (PGC) from Tox21 10K library (AID 1224841; call rule not given here; further: series mostly up to about 92 µM; actives are mostly falling curves and most rising ones were filed inactive; nearly all actives have a fitted effect of over 50% in size). The method in brief: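 Luminescence (One-Glo, 30 min at room temperature) after 18 h compound treatment at 37 C of PGC/ERR reporter cells plated at 2,000 cells/well and settled 6 h beforehand.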

Experiment [10] in a line: qHTS assay to identify small molecule agonists of the estrogen related receptor signaling pathway with the pleiotropic PPARgamma coactivator (PGC) from Tox21 10K library (AID 1224842). Further: nearly all actives have a fitted effect of over 15% in size. The method in brief:
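PGC/ERR reporter cells (NTP line) were seeded 2,000 per well, rested 6 h at 37 C/5% CO2, then pin-dosed with compounds in DMSO for 18 h at 37 C; luciferase read by One-Glo luminescence after 30 min at room temperature.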

Results filed as inconclusive are left out. Values without a mark were called inactive. Active and inactive are the calls of the source. Unless noted, the call rests on the fitted dose curve; in most records, active means well fitted curve in the direction sought with a large enough effect in the repeat runs; inconclusive means weak or mixed curves; inactive means no such curve, though single readings can be large; an effect the other way counts as inactive or inconclusive.
On the % scale 0 is the no-effect control and ±100 the full control effect.

Chain of Luciferin 4-monooxygenase (Photinus pyralis) (P08659 whole entry, looked up): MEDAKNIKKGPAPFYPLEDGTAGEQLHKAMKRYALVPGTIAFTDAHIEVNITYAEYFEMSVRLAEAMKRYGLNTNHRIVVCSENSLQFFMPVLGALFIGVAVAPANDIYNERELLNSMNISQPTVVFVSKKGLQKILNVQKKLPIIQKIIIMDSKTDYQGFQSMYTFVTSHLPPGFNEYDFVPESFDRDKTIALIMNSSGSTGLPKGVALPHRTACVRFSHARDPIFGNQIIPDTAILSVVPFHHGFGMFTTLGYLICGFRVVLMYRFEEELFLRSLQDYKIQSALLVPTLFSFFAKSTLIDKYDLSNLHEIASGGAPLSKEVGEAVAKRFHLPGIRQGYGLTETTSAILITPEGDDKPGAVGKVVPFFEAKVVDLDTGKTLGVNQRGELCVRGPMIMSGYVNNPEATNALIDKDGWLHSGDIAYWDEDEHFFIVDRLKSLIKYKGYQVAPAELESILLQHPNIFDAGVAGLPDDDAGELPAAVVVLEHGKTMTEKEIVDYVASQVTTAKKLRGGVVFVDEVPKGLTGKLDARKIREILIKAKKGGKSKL
Chain of Nuclear receptor subfamily 1 group I member 3 (Homo sapiens) (Q14994 whole entry, looked up): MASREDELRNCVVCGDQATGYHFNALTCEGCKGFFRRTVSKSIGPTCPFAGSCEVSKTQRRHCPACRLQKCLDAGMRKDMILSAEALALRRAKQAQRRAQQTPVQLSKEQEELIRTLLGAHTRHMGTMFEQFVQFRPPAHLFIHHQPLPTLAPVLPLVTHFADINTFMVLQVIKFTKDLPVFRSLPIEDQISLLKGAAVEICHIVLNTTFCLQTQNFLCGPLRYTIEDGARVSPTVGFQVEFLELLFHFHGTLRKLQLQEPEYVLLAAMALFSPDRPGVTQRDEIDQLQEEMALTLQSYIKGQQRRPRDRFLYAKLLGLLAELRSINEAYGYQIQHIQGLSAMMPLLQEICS

Regarding `O=C1CC(c2ccc(Cl)cc2)CC(=O)N1`, the Potency entry in [1], in [2], in experiment [3], in [4] and in experiment [6] was “inactive” throughout. Further, the compound was called inactive in experiment [5].
`COc1ccc(S(=O)(=O)N2c3ccc(Cl)cc3[C@@](O)(c3ccccc3Cl)[C@H]2C(=O)N2CCC[C@@H]2C(N)=O)cc1OC`: the Potency result in experiment [1], in [2], in experiment [3] and in experiment [4] was “inactive” throughout.
As for `Cc1ccc(C=O)cc1C`, the Potency entry in experiment [1], in [2], in experiment [3], in [4] and in experiment [6] was “inactive” throughout. Moreover, the result in [5] was inactive.
In the case of `CN(C)C(=O)CNC(=O)Cc1ccccc1`, the Potency entry in [1], in [2], in experiment [3], in experiment [4] and in experiment [6] was “inactive” each time. For the same compound, the call in [5] and in experiment [7] was inactive.
Consider `CC(C)NCC(O)COc1ccc(COCCOC(C)C)cc1` (stereo not given), for which the Potency entry in experiment [1], in experiment [2], in [3] and in [4] was “inactive” each time. Moreover, the compound was classed as inactive in experiment [5].
On to `O=C(CCN1CCN(CCO)CC1)N1c2ccccc2Sc2ccc(C(F)(F)F)cc21`, for which the Potency result in experiment [1], in [2], in experiment [3], in experiment [4] and in [6] was “inactive” each time. Further, the call in experiment [5] was inactive.
On to `Oc1cn2c(n1)Nc1ccc(Cl)c(Cl)c1C2`, for which the viability change, negative = cytotoxic in [1] is 0.934% [at 19 µM]; in experiment [3] it was -4.95% [at 19 µM]. The activity change, negative = inhibition in experiment [2] was 0.455% [at 23.6 µM]. Besides, in [4], the activity change, negative = cytotoxicity was 5.38% [at 19 µM]. In addition, the activity, negative = inhibition in [5] was 39.2% [at 19 µM]. For the same compound, the activation in [6] is 5.1% [at 19 µM].
As for `NS(=O)(=O)c1ccc(NC(=O)CCC(=O)O)cc1`, the Potency result in experiment [1], in experiment [2], in experiment [3], in experiment [4] and in experiment [6] was “inactive” in each case. For the same compound, the compound was classed as inactive in experiment [5] and in [7].
On to `C[C@H](N)[C@H](O)c1cccc(O)c1`, for which the Potency result in [1], in [2], in experiment [3] and in [4] was “inactive” throughout.
On to `CC(C)c1ccc2cc(C(C)C)ccc2c1`, for which the Potency entry in experiment [1], in [3] and in [4] was “inactive” each time. In addition, the Potency in experiment [2] was 15.9 µM (active).
In the case of `C=CCCCCCCCCCCCC`, the Potency result in [1], in [2], in experiment [3], in experiment [4] and in experiment [6] was “inactive” in each case. Besides, the result in experiment [5] and in experiment [7] was inactive.
In the case of `COCCOCCOCCOCCO`, the Potency result in [1], in experiment [2], in [3], in experiment [4] and in [6] was “inactive” each time. Moreover, the call in experiment [5] and in experiment [7] was inactive.
Take `NCCS`: the outcome in experiment [8] and in [10] was inactive. Moreover, the Potency entry in [1], in [2], in experiment [3], in experiment [4] and in [9] was “inactive” each time.
With `CN1CCN(CC(=O)N2c3ccccc3C(=O)Nc3cccnc32)CC1`, in experiment [8], the result was inactive. For the same compound, the viability change, negative = cytotoxic in [1] is 2.62% [at 8.39 µM]; in [3], -1.77% [at 8.39 µM]; in [7], 8.41% [at 8.39 µM]. For the same compound, the activity change, negative = inhibition in [2] was 1.23% [at 10.5 µM]. Moreover, in experiment [4], the activity change, negative = cytotoxicity was 7.37% [at 8.39 µM]. The activity, negative = inhibition in experiment [5] is -1.39% [at 8.39 µM]; in experiment [9], 2.2% [at 8.39 µM]. Besides, the activation was -1% [at 8.39 µM] in experiment [6] and 0.61% [at 8.39 µM] in [10].
With `O=C1CCCC(=O)O1`, the Potency entry in experiment [1], in experiment [2], in [3], in experiment [4] and in experiment [6] was “inactive” each time. Besides, the compound was classed as inactive in experiment [5].
As to `N[C@@H](COP(=O)(O)O)C(=O)O`, the results for the viability change, negative = cytotoxic in experiment [1], in experiment [3] and in experiment [7] were -0.524% [at 19 µM], 0.478% [at 19 µM] and 2.06% [at 19 µM], respectively. Further, the activity change, negative = inhibition in experiment [2] is 0.319% [at 23.6 µM]. For the same compound, the activity change, negative = cytotoxicity in [4] was 10.4% [at 19 µM]. Further, the activity, negative = inhibition in experiment [5] was 2.8% [at 19 µM]. For the same compound, in [6], the activation was -2.56% [at 19 µM].
Regarding `Cc1cc(C(C)(C)C)c(O)c(C)c1CC1=NCCN1`, the Potency result in [1], in [2], in [3], in experiment [4] and in [6] was “inactive” each time. The compound was classed as inactive in [5] and in experiment [7].
Consider `CCOC(=O)CC(=O)c1ccccc1`, for which the Potency result in experiment [1], in experiment [2], in experiment [3], in experiment [4] and in experiment [6] was “inactive” throughout. Besides, the result in experiment [5] was inactive.
Regarding `O=C(CCNNC(=O)c1ccncc1)NCc1ccccc1`, the Potency entry in experiment [1], in [2], in [3] and in experiment [4] was “inactive” in each case. The compound was called inactive in experiment [5].
With `CCN1CCc2nc(N)oc2CC1`, the Potency entry in experiment [1], in experiment [2], in experiment [3], in [4] and in [6] was “inactive” in each case. Besides, the compound was called inactive in [5] and in [7].
Turning to `NC(CO)C(=O)NNCc1ccc(O)c(O)c1O` (stereo not given), the result in [8] and in experiment [10] was inactive. For the same compound, the Potency entry in experiment [1], in [2], in experiment [3], in experiment [4] and in [9] was “inactive” each time.
For the compound `CCN(CC)CC(=O)Nc1c(C)cccc1C`, the result in [8], in [7] and in experiment [10] was inactive. Moreover, the Potency result in experiment [1], in [3], in experiment [4] and in experiment [9] was “inactive” each time.
For the compound `COc1ccc2c(c1OC)C(=O)O[C@@H]2[C@H]1c2c(cc3c(c2OC)OCO3)CCN1C`, the result in experiment [8], in experiment [5] and in experiment [10] was inactive. For the same compound, the Potency in experiment [1] was 11.9 µM (active); in experiment [3], 8.41 µM (active); in experiment [4], 10.6 µM (active). The Potency entry in experiment [2] and in experiment [9] was “inactive” throughout.
`COC(=O)[C@@H]1[C@H]2C[C@H]3c4[nH]c5ccccc5c4CCN3C[C@@H]2CC[C@@H]1O`: the compound was classed as inactive in experiment [8], in experiment [5] and in experiment [10]. The Potency entry in experiment [1], in experiment [2], in experiment [3], in [4] and in [9] was “inactive” each time.
In the case of `CC(C)N(c1ccccc1)C(C)C`, the Potency result in experiment [1], in experiment [2], in [3], in experiment [4] and in experiment [6] was “inactive” in each case. Also, the result in experiment [5] and in experiment [7] was inactive.
As to `CCCCCCCCCC(C)=O`, the Potency result in experiment [1], in experiment [2], in [3], in experiment [4] and in experiment [6] was “inactive” in each case. The result in experiment [5] and in experiment [7] was inactive.
In the case of `CCOC(=O)c1ncn2c1CN(C)C(=O)c1cc(F)ccc1-2`, the Potency entry in experiment [1], in experiment [2], in experiment [3] and in [4] was “inactive” in each case.
For `C[C@@H](O)[C@H]1C(=O)N2C(C(=O)O)=C(SCCN=CN)C[C@H]12`, the call in experiment [8], in experiment [5], in experiment [7] and in [10] was inactive. In addition, the Potency result in experiment [1], in experiment [2], in [3], in experiment [4] and in experiment [9] was “inactive” throughout.
Turning to `COCCc1ccc(OCC2CO2)cc1` (stereo not given), the Potency result in experiment [1], in experiment [2], in [3], in experiment [4] and in experiment [6] was “inactive” in each case. Moreover, in experiment [5], the call was inactive.
Regarding `Cc1cccc(C)c1OCC(C)N` (stereo not given), the compound was called inactive in experiment [8], in experiment [5], in experiment [7] and in experiment [10]. Besides, the Potency result in experiment [1], in experiment [2], in experiment [3], in experiment [4], in experiment [6] and in experiment [9] was “inactive” throughout.
Take `COc1ccc(C2CNC(=O)C2)cc1OC1CCCC1` (stereo not given): the outcome in [8], in experiment [7] and in experiment [10] was inactive. The Potency result in experiment [1], in experiment [2], in experiment [3], in experiment [4] and in experiment [9] was “inactive” throughout.

For the origin of these results see PubChem BioAssay (Tox21).
